Here are results for 15 compounds from PubChem BioAssay (NCI).

About 83,000 compounds went through this panel and 20% of them were active in at least one assay; those are over-represented in the sample as a whole.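 Note: values are percent growth. 100 is the growth of untreated cells, values between 100 and 0 indicate rising inhibition; between -100 and 0 indicates cell death.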 Values without a mark were called inactive. Active and inactive are the calls of the source. How the source made its calls: active means growth percent below 10; inactive means the rest.

Holding throughout (test): NCI-60 one-dose screen, 48 h (100 = growth as untreated, 0 = no growth, -100 = all killed)
Holding throughout (details): 10 µM

Experiment [1] concerns HT29 colon.
In experiment [2] the test system is SNB-75 CNS.
Experiment [3] has as its system SNB-19 CNS.
Experiment [4] has as its system U251 CNS.
Experiment [5] concerns PC-3 prostate.
The test system of experiment [6] is SK-MEL-5 melanoma.
In experiment [7] the test system is UACC-62 melanoma.
For experiment [8], the system named is LOX IMVI melanoma.
The subject of experiment [9] is SK-MEL-28 melanoma.

As to `Fc1ccc(C(c2ccc(F)cc2)C(Cl)Cl)cc1`, the growth in experiment [1] was 97.7%; in [2], 96.1%; in [3] it was 101%; in experiment [4], 103%; in [5], 92.2%; in [6], 101%. Also, the growth in experiment [7] is 106%; in experiment [8], 96.3%; in [9] it was 101%.
On to `CCCCC1(O)CCCCC1`, for which the growth in [1] was 98.5%; in [2], 105%; in experiment [3] it was 106%; in experiment [4], 99.1%; in experiment [6], 105%; in experiment [7], 102%. Further, in [9], the growth was 106%.
Regarding `OC[C@H]1OC([S-])[C@H](O)[C@@H](O)[C@@H]1O.[Au+]` (stereo not given in full), the growth is 83.8% in experiment [1]; 98.8% in [2]; 101% in experiment [3]; 61.7% in [4]; 77.8% in [5]; 68.5% in experiment [6]. The growth in experiment [7] is 63.3%; in experiment [8], 50.3%; in experiment [9], 68.9%.
With `COc1ccccc1-n1c(-c2sc(NC(C)=O)nc2C)n[nH]c1=S`, the growth in experiment [1] was 104%; in experiment [2], 86.4%; in experiment [3], 103%; in experiment [5], 95.9%; in experiment [6], 105%; in experiment [7], 98.5%. Further, the growth in [8] is 97.5%; in [9], 117%.
For `CC(=O)OC1C=CC(OC(C)=O)O1` (stereo not given), the growth in [1] is 91.5%; in experiment [2] it was 95.3%; in [3], 104%; in experiment [4], 88.6%; in experiment [5], 92.7%; in experiment [6], 104%. For the same compound, the growth in experiment [7] was 84.4%; in [8], 80.4%; in experiment [9], 110%.
Regarding `O=C(COc1cccc(/C=C2\CSc3ccc(Cl)cc3C2=O)c1)c1ccc(Cl)cc1`, the growth in experiment [1] is 16.7%; in experiment [2] it was 74.7%; in experiment [3] it was 89.1%; in experiment [4], 59.9%; in experiment [5] it was 43.7%; in experiment [6], 86.1%. Besides, the growth in [7] is 71.1%; in experiment [8], 23.8%; in experiment [9], 107%.
Take `COc1ccc(-c2nn(-c3cccc(Cl)c3)cc2-c2c(C#N)c(=O)n3[nH]c(-c4ccccc4)nc3c2C#N)cc1`: the growth was 96.9% in experiment [1]; 80.3% in [2]; 90.9% in [3]; 96.4% in experiment [6]; 99.3% in [7]; 87.6% in experiment [8]. For the same compound, the growth in experiment [9] was 115%.
As to `CC(C)c1ccc(C(C)C(=O)N(CC2=C(C(C)c3ccccn3)c3ccccc3C2)C(C)C)cc1` (stereo not given), the growth in experiment [1] was 22.3%; in experiment [2] it was 49.3%; in [3], 58.2%; in [4] it was 36%; in experiment [5], 17.9%; in experiment [6], 30.2%. Besides, the growth was 53.4% in experiment [7], 31.1% in experiment [8] and 79.7% in experiment [9].
Turning to `COC(=O)c1c[nH]c2cc(OC(C)C)c(OC(C)C)cc2c1=O`, the growth in [1] is 95.6%; in experiment [3] it was 105%; in experiment [4], 6.2% (active); in experiment [5] it was 93.1%; in experiment [6] it was 98.3%; in experiment [7], 106%. In addition, the values for the growth in [8] and in experiment [9] were 95.9% and 117%, respectively.
With `O=C(CSc1nnc(-c2ccc(Cl)cc2)o1)Nc1ccc(C(=O)/C=C/c2ccc(Cl)cc2)cc1`, the growth is 99% in experiment [1]; 98.1% in [2]; 94.6% in [3]; 104% in experiment [4]; 92.8% in [5]; 94.1% in [6]. Also, the growth is 87.6% in [7], 98% in experiment [8] and 110% in experiment [9].
As to `Cc1noc(C)c1CSc1ccccc1C(=O)N1CCN(c2cccc(C(F)(F)F)c2)CC1`, the growth in experiment [1] was 69.4%; in experiment [2] it was 76.2%; in experiment [3], 81.5%; in [5], 55.3%; in experiment [6] it was 43.5%; in experiment [7], 52.2%. The growth in experiment [8] is 74.9%; in [9], 91.4%.
For `COc1ccc2c(c1)C(CC(=O)NN)CCC2` (stereo not given), the growth was 112% in experiment [1]; 89.9% in experiment [2]; 109% in experiment [3]; 102% in [4]; 100% in experiment [5]; 104% in experiment [6]. In addition, the values for the growth in experiment [7], in experiment [8] and in [9] were 104%, 93.7% and 113%, respectively.
Consider `Cc1c(C(N)=O)sc2c1c(=O)n(Cc1ccccc1)c1nnc(-c3ccc(Br)cc3)n21`, for which the growth was 28.6% in experiment [1]; 51.8% in experiment [3]; 11.5% in experiment [4]; 37.2% in [5]; -38.2% (active) in [6]; 6.17% (active) in experiment [7]. For the same compound, the growth in experiment [8] is 5.15% (active); in experiment [9] it was 46.2%.
On to `COc1ccc(-c2nn(-c3cccc(Cl)c3)cc2/C=C2\NC(=S)N(c3ccc(Cl)cc3)C2=O)cc1`, for which the growth was 9.73% (active) in experiment [1]; 0.109% (active) in [2]; 63.2% in experiment [3]; 42.5% in experiment [5]; 24.2% in [6]; 3.65% (active) in experiment [7]. Also, the growth is 1.65% (active) in experiment [8] and -33.5% (active) in [9].
With `CC(C1=C(CN(C(=O)Cc2cn(-c3ccccc3)nc2-c2ccc(Cl)cc2)C(C)C)Cc2ccccc21)c1ccccn1` (stereo not given), the growth in experiment [1] was 32.9%; in experiment [2] it was 80.7%; in experiment [3], 76.9%; in experiment [5] it was 41.7%; in [6], 46.1%; in experiment [7], 63.6%. In addition, the results for the growth in experiment [8] and in experiment [9] were 69.2% and 91.9%, respectively.
